Experimental data from PubChem BioAssay (NCATS).
Results filed as inconclusive are left out. The source made the active and inactive calls. Unless noted, calls follow the shape of the dose curve; as a rule, active = well fitted curve in the direction sought with a large enough effect; inconclusive = small, poorly fitted or top-dose-only effect, or another doubt; inactive = no such curve, though single readings can be large; an effect the other way counts as inactive or inconclusive.

Tests used:
[1] = target: Lysosomal acid glucosylceramidase (Homo sapiens) (UniProt P04062); assay: Glucocerebrosidase-p2 (AID 348; in the data active = potency below about 10 µM; also: potency is read from the fitted curve at half-maximal effect); details: purified GBA, blue fluorogenic substrate, 40 min
Lysosomal acid glucosylceramidase (Homo sapiens), sequence (P04062 whole entry, looked up): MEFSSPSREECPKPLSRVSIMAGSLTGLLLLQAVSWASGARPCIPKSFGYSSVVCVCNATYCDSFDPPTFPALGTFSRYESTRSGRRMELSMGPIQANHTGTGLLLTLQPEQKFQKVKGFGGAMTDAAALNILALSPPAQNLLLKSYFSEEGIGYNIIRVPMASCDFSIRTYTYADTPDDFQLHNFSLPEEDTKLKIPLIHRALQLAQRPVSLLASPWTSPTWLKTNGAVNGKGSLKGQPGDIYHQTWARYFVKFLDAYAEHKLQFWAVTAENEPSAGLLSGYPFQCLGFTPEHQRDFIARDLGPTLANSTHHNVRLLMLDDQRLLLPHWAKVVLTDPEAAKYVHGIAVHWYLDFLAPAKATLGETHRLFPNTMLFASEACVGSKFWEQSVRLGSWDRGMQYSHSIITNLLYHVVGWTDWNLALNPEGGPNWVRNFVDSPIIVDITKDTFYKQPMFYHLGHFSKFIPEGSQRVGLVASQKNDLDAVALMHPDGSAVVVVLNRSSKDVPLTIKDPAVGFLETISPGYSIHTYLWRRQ
How it was run: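 Compounds titrated from 0.6 nM upwards against 0.2 nM enzyme in pH 5.9 citric acid/KH2PO4, taurocholate, tween-20; blue fluorogenic substrate 80 uM, 40 min room temperature, stopped and read Ex 365/Em 440 for AC50.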

[2] = AP1 Signaling Pathway (AID 357; active = well fitted curve in either direction with a large enough effect, not every such curve was filed as active;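 also: ME-180 reporter cells stimulated with EGF at its EC50 level; % is scaled to controls: 0 for no effect and ±100 for the full control effect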); details: ME-180 AP-1-bla reporter, EGF-induced, beta-lactamase ratio, 5 h; at 7.69 µM (top of the series) unless noted
How it was run: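 A ratiometric CCF4 readout (405 nm excitation; 460 and 530 nm emission) quantified AP-1-driven beta-lactamase in ME-180 cells after 5 h with compound and EC50 EGF; AC50 values were derived for activators and inhibitors.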

[3] = target: Cytochrome P450 1A2 (Homo sapiens) (UniProt P05177); assay: p450-cyp1a2 (AID 410; calls by dose curve; also: potency is read from the fitted curve at half-maximal effect); details: recombinant CYP1A2, luciferin-ME demethylation, luminescence; series mostly up to 57 µM
Cytochrome P450 1A2 (Homo sapiens), sequence (P05177 whole entry, looked up): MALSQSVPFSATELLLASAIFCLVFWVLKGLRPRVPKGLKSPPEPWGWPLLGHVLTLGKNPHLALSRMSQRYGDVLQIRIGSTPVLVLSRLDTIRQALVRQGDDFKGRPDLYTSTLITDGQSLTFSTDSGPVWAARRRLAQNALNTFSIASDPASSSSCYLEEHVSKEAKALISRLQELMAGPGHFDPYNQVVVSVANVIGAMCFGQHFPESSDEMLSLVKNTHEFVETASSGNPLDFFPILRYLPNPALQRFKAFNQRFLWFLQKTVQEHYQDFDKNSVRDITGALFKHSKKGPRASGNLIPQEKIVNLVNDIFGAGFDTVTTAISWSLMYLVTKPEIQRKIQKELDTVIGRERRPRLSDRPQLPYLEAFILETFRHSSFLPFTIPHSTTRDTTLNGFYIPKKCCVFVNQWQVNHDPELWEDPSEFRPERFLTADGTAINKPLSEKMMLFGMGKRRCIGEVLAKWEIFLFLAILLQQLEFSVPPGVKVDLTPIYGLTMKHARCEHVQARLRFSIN
How it was run: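 Luminescent readout of luciferin formed from Luciferin-ME by human CYP1A2; data normalized against complete inhibition by 57 uM furafylline. Enzyme 20nM, substrate 100uM at Km, 100mM KPO4 buffer, 60 min reaction at room temperature.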

[4] = NFAT Signaling Pathway (AID 444; active = well fitted curve in either direction with a large enough effect, not every such curve was filed as active;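 also: carbachol stimulus at about its EC50 of 1 µM final; % is scaled to controls: 0 for no effect and ±100 for the full control effect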); details: Jurkat NFAT-bla M1, carbachol, beta-lactamase ratio, 5 h; at 7.69 µM (top of the series) unless noted
How it was run: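 Read-out: CCF4 FRET ratio (460 nm/530 nm) after 1 h RT dye loading, used for %activity and AC50 from titration series. Cells: Jurkat NFAT-β-lactamase/M1 line, treated with compound plus 1 uM carbachol for 5 h, 37 °C.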

[5] = Stat Signaling Pathway (AID 446; active = well fitted curve in either direction with a large enough effect, not every such curve was filed as active;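 also: ME-180 cervical cancer cells given 40 pM IL-6 alongside compound; SIE-controlled beta-lactamase reporter measured as 460/530 nm FRET emission ratio; % is scaled to controls: 0 for no effect and ±100 for the full control effect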); details: ME-180 SIE beta-lactamase reporter, IL-6 stimulated, 5 h; at 7.69 µM (top of the series) unless noted
How it was run: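 Screening format detects activators and inhibitors alike: ME-180 SIE-bla cells stimulated at 40 pM IL-6 for 5 hrs with compound, then dual-emission beta-lactamase read at 405 nm excitation.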

[6] = target: Glucocorticoid receptor (Homo sapiens) (UniProt P04150); assay: GR-GFP Redistribution (AID 450;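 active = compounds whose dose series gives a full or clear partial fitted curve of increased nuclear translocation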; also: potency is read from the fitted curve at half-maximal effect); details: U2OS GR-GFP nuclear translocation, laser cytometry, 2 h
Glucocorticoid receptor (Homo sapiens), sequence (P04150 whole entry, looked up, the tested form may be a part): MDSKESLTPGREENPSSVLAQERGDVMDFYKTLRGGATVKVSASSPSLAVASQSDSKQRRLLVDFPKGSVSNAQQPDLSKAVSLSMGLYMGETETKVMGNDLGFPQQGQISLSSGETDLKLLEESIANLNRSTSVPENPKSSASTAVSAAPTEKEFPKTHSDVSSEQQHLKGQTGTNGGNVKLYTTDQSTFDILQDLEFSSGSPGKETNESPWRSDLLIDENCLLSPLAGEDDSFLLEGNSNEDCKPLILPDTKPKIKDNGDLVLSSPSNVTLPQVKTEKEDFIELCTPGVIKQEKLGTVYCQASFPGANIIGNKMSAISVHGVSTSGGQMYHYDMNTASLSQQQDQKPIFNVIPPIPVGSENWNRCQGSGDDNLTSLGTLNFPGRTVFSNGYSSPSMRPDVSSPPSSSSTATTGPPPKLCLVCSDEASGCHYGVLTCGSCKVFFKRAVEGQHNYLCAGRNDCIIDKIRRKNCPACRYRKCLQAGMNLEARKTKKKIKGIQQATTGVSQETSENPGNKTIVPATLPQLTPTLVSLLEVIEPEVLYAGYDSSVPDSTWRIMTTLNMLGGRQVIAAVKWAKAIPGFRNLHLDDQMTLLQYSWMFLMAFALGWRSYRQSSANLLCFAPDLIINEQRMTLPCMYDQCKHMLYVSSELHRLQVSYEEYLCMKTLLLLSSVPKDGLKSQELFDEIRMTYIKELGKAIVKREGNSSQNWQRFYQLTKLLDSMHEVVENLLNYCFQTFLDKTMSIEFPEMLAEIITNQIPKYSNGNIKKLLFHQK

[7] = target: Glucocorticoid receptor (Homo sapiens) (UniProt P04150); assay: GR-EFC Redistribution (AID 451; calls by dose curve; also: potency is read from the fitted curve at half-maximal effect); details: CHO-K1 GR-EFC translocation, beta-gal luminescence, 2 h
How it was run: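 Translocation of GR-ED fusion to nuclear EA restores b-gal, read by luminescence after 1 h room-temperature detection. Engineered CHO-K1 biosensor cells, 1,000/well, exposed 2 h at 37 C to titrations up to 46 uM final.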

[8] = target: 3',5'-cyclic-AMP phosphodiesterase 4B (Homo sapiens) (UniProt Q07343); assay: qHTS Assay for Inhibitors of PDE-IV (AID 607; active = well fitted activation curve with a large enough effect in the main read-out, with a control signal flat, not every such curve was filed as active; also: % of control where 0% means no effect); details: HEK293 ACTOne CNG channel cells, membrane potential fluorescence; series mostly up to 22.9 µM
3',5'-cyclic-AMP phosphodiesterase 4B (Homo sapiens), sequence (Q07343 whole entry, looked up): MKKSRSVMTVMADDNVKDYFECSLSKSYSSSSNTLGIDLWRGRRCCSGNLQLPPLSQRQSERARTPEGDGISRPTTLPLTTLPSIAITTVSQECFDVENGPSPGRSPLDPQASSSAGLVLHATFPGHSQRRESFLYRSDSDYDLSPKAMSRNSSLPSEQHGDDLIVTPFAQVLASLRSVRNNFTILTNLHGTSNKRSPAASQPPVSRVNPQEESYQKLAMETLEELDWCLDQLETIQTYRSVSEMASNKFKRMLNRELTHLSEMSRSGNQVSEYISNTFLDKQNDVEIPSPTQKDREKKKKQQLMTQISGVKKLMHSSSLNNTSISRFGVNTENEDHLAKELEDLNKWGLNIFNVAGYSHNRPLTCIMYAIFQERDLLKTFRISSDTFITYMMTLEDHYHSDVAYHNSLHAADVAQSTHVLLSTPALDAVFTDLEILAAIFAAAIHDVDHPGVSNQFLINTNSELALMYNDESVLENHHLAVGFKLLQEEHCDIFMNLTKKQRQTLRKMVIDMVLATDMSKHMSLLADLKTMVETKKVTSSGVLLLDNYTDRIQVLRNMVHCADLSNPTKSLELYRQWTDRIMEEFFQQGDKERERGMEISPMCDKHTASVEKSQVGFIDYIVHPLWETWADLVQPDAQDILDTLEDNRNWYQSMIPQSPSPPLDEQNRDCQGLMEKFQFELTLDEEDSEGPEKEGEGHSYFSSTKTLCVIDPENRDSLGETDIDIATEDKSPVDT
How it was run: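 The readout is membrane depolarisation from a cAMP-sensing CNG channel, detected with a potential dye at ex 535/em 590. Cells were HEK293-derived (endogenous PDE-IV) at 1000 cells/well, titrated up to 22.9 uM final.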

[9] = target: Cytochrome P450 3A4 (Homo sapiens) (UniProt P08684); assay: qHTS Assay for Activators of Cytochrome P450 3A4 (AID 885); details: recombinant CYP3A4, Luciferin-PPXE luminescence, 60 min; series mostly up to 57.1 µM; also: nearly all actives have a fitted effect of over 65% in size
Cytochrome P450 3A4 (Homo sapiens), sequence (P08684 whole entry, looked up): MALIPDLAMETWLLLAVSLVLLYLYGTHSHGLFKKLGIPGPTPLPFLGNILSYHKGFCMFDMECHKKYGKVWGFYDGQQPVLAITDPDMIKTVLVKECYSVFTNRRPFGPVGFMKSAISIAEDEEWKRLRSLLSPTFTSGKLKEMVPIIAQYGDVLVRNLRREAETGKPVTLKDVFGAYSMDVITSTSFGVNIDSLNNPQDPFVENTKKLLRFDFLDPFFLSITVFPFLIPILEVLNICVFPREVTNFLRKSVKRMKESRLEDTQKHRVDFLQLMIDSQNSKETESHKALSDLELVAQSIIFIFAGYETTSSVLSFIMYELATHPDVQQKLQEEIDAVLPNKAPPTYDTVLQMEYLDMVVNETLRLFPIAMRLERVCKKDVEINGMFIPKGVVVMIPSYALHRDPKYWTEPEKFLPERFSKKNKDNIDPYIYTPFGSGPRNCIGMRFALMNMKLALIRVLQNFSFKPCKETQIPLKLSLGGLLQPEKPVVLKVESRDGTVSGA
How it was run: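 Steps: enzyme/substrate mix dispensed; compound added, 10 min RT; NADPH regeneration solution added, 60 min RT; luciferin detection buffer stops reaction; 20 min later luminescence measured.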

[10] = Confirmation and Secondary Assay for Modulators of Hemoglobin Beta Chain Splicing at IVS2 654 locus (AID 910); details: HeLa EGFP-654 splicing reporter, GFP fluorescence, 48 h; series mostly up to 38.3 µM;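 also: HeLa cells stably carrying EGFP split by mutant beta-globin IVS2-654 intron; % of control where 0% means no effect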
How it was run: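 Readout: per-well total peak green fluorescence (488 nm ex, 500–520 nm em) from objects 5–250 µm, reflecting correct splicing of an EGFP-654 reporter. Compounds were applied for 2 days at 37 °C to overnight-plated HeLa EGFP-654 cells; controls were DMSO and 500 nM IVS2-654 PNA.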

[11] = qHTS Assay for Identification of Small Molecule Agonists for Hypoxia Response Element Signaling Pathway (AID 914; active = well fitted activation curve with a large enough effect in the signal ratio, with a control signal flat, not every such curve was filed as active; the % refers to the signal ratio; also: % of control where 0% means no effect); details: ME-180 (cervical carcinoma) HRE-bla reporter, beta-lactamase ratio, CoCl2, 17 h; activation: stronger effect = higher value
How it was run: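 HRE-bla ME-180 cells, overnight plating in Opti-MEM with 0.5% dialyzed FBS; cpd titration + EC50 CoCl2, 17 h, 37 degrees Celsius; CCF4 2.5 h RT; 460/530 nm ratio; AC50.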

[12] = Confirmation and Secondary Assay for Modulators of Hemoglobin Beta Chain Splicing at IVS2 705 locus (AID 930); details: HeLa EGFP-705 splicing reporter, GFP fluorescence, 48 h; series mostly up to 38.3 µM;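 also: HeLa cells stably expressing the EGFP-705 splicing reporter; GFP fluorescence per well restored by corrected splicing of the IVS2-705 intron in EGFP; % of control where 0% means no effect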
How it was run: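 Read-out: total peak GFP fluorescence per well (488 nm excitation, 500-520 nm emission) by laser-scanning cytometry. Cells: HeLa EGFP-705 splicing reporter, 2 days compound exposure in Optimem/2% FCS.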

[13] = qHTS Assay for Lipid Storage Modulators (AID 1519; calls by dose curve); details: Drosophila S3 cells, BODIPY lipid droplet/cell ratio, laser cytometry, cells loaded with oleic acid; for activity change, negative = inhibition: at 57.5 µM (top of the series)
How it was run: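 Cells seeded at 5,000 per well were treated with compounds over a concentration series and loaded with oleic acid (400 uM, as added). Lipid droplet fluorescence (488 nm excitation, 500-530 nm channel) was read by laser-scanning cytometry and normalized to 20 uM Triacsin C.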

[14] = target: Ubiquitin carboxyl-terminal hydrolase 1 (Homo sapiens) (UniProt O94782); assay: Inhibitors of USP1/UAF1: Pilot qHTS (AID 504865); details: purified USP1/UAF1, Ub-rhodamine cleavage fluorescence; series mostly up to 54.9 µM; also: nearly all actives have a fitted effect of over 35% in size; also: potency is read from the fitted curve at half-maximal effect
Ubiquitin carboxyl-terminal hydrolase 1 (Homo sapiens), sequence (O94782 whole entry, looked up): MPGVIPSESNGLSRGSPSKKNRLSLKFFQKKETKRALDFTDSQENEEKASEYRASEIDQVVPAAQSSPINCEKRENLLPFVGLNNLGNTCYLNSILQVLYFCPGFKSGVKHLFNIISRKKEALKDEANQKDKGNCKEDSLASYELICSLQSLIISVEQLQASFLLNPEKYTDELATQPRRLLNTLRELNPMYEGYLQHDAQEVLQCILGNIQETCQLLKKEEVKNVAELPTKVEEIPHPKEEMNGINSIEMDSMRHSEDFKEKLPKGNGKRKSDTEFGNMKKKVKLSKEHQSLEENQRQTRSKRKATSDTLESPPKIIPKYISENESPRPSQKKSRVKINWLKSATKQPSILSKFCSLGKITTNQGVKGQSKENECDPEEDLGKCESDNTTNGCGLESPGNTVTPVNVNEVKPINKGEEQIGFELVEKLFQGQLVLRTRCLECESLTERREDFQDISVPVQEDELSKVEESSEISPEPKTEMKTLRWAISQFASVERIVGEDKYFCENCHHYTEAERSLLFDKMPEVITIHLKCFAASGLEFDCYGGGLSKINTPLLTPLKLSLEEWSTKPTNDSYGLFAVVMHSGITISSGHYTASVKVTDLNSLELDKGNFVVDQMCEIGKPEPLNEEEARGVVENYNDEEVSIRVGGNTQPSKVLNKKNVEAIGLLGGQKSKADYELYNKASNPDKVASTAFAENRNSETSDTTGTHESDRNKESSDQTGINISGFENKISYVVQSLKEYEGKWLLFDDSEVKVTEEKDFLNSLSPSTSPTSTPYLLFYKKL
How it was run: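 Enzyme-free wells gave the negative control, while test wells held 1nM USP1/UAF1 preincubated with compound for 15 min at room temperature. Ub-Rho at 150nM final started the reaction, and fluorescence at 480/540 nm was recorded kinetically.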

[15] = Primary qHTS for small molecule stabilizers of the endoplasmic reticulum resident proteome: Secreted ER Calcium Modulated Protein (SERCaMP) assay (AID 1508630); details: SH-SY5Y GLuc-SERCaMP (Gaussia luciferase released on ER calcium loss) secretion, thapsigargin, luminescence; series mostly up to 38.4 µM; also: % is scaled to controls: 0 for no effect and ±100 for the full control effect
How it was run: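 GLuc-SERCaMP-expressing SH-SY5Y cells, pretreated 16 h with compound, are challenged with thapsigargin to empty ER calcium stores; after 4 h, coelenterazine is added directly to the medium and luminescence is imaged.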

[16] = target: Mitogen-activated protein kinase 10 (Mus musculus) (UniProt Q61831); assay: JNK3 AlphaScreen Assay (AID 530; active = well fitted curve in either direction with a large enough effect, not every such curve was filed as active); details: JNK3 lysate, c-Jun phosphorylation; series mostly up to 57.1 µM
How it was run: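 Compound titrations were preincubated 15 minutes at room temperature with substrate, antibody and pre-activated JNK3-containing HepG2 lysate. Reactions were started with 10 uM ATP and stopped with EDTA-containing bead buffer for AlphaScreen detection.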

[17] = target: Cytochrome P450 3A4 (Homo sapiens) (UniProt P08684); assay: qHTS Assay for Inhibitors and Substrates of Cytochrome P450 3A4 (AID 884); details: recombinant CYP3A4, Luciferin-PPXE luminescence; series mostly up to 57.1 µM; also: potency is read from the fitted curve at half-maximal effect; nearly all actives have a fitted effect of over 50% in size
How it was run: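 20 nM human CYP3A4 with 25 uM Luciferin-PPXE (at KM) in 200 mM KPO4, preincubated 10 min with compound; NADPH regeneration started a 60 min RT reaction. Luciferin detected by luminescence, normalized to 57 uM ketoconazole as full inhibition.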

[18] = target: Cytochrome P450 2C19 (Homo sapiens) (UniProt P33261); assay: qHTS Assay for Inhibitors and Substrates of Cytochrome P450 2C19 (AID 899); details: recombinant CYP2C19, luciferin-H EGE luminescence; series mostly up to 57.1 µM; also: potency is read from the fitted curve at half-maximal effect; nearly all actives have a fitted effect of over 60% in size
Cytochrome P450 2C19 (Homo sapiens), sequence (P33261 whole entry, looked up): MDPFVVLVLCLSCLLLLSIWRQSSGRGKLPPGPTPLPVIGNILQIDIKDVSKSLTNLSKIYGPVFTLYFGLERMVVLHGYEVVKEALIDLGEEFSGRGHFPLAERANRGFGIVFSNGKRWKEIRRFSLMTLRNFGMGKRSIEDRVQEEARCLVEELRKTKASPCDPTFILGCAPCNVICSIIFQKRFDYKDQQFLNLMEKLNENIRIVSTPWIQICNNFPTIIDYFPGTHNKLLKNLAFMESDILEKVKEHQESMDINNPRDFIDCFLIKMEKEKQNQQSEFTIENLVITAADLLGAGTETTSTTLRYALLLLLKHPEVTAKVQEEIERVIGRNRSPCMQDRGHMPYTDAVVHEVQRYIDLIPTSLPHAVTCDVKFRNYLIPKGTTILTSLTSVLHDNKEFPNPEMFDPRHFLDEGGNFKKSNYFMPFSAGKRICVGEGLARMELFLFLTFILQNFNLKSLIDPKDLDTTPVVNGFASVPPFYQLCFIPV
How it was run: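 Reactions contain 5nM enzyme, 10uM Luciferin-H EGE (KM) and 50mM KPO4; compound preincubates 10 min at 37C, NADPH regeneration starts turnover for 60 min. Luminescence after detection reagent gives activity.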

[19] = measured here: cell count channel max response
[20] = measured here: lipid channel max response

Row | SMILES | Potency [1] | activity change, negative = inhibition [2] | Potency [3] | activity change, negative = inhibition [4] | activity, negative = inhibition [5] | Potency [6] | Potency [7] | Potency [8] | Potency [9] | outcome [10] | activation [11] | outcome [12] | activity change, negative = inhibition [13] | max response [13, 19] | max response [13, 20] | Potency [14] | Potency [15] | outcome [16] | Potency [17] | Potency [18]
1 | CNc1ncncc1-c1ccccc1OC | > 11.4 µM (inactive) | -10.6% (inactive) | 1.58 µM (active) | 8.73% (inactive) | 6.99% (inactive) | > 46 µM (inactive) | > 46 µM (inactive) | inactive | inactive | inactive | 5.66% (inactive) | inactive | 5.61% (inactive) | 8.32% | 13.5% | inactive | inactive |  |  | 
2 | COc1cccc(-c2cncnc2NCc2ccccc2)c1 | > 11.4 µM (inactive) | -17.1% (inactive) | 5.01 µM (active) | 1.11% (inactive) | -9.01% (inactive) | > 46 µM (inactive) | > 46 µM (inactive) | inactive | inactive | inactive |  | inactive | 9.98% (inactive) | 12.4% | 12.8% | inactive | inactive | inactive | 0.316 µM (active) | 1.58 µM (active)
3 | COc1ccc(CNc2ccnc(-c3ccccc3C(F)(F)F)n2)c(OC)c1 | > 11.4 µM (inactive) | -17.1% (inactive) | 15.8 µM (active) | -5.1% (inactive) | 1.22% (inactive) | > 46 µM (inactive) | > 46 µM (inactive) | inactive | inactive | inactive |  | inactive | 6.23% (inactive) | 3.1% | 8.88% | 11.2 µM (active) | inactive | inactive | 3.16 µM (active) | 
4 | Fc1ccc(Nc2ncncc2-c2ccoc2)cc1 | > 11.4 µM (inactive) | -7.98% (inactive) | 0.316 µM (active) | 2.9% (inactive) | 4.97% (inactive) | > 46 µM (inactive) | > 46 µM (inactive) |  | inactive |  |  |  | 4.26% (inactive) | 9.18% | 12.6% | inactive | inactive | inactive | 0.501 µM (active) | 
5 | CN(Cc1ccco1)c1ncnc2ccc(-c3cccc(C#N)c3)cc12 | > 11.4 µM (inactive) | 6.41% (inactive) | 0.501 µM (active) | 19.8% (inactive) | -5.78% (inactive) | > 46 µM (inactive) | > 46 µM (inactive) | inactive | inactive | inactive |  | inactive | 6.34% (inactive) | -3.6% | 2.39% | inactive | inactive | inactive |  | 6.31 µM (active)
